PubChem BioAssay
The source made the active and inactive calls. Unless noted, no rule for the calls is given here.

Assays:
[1] = HepG2 liver cancer cell viability effects, profiling panel, resazurin fluorescence, 24 h, PK04 Diversity Set (AID 1172); conditions: higher = more signal
[2] = basal S. cerevisiae growth modulation, no modifier, primary screen, OD600, strain BY4716, 24 h, basal condition (AID 1173); conditions: OD600, 24 h, higher = more signal, called active from +8 up or from −8 down
[3] = MM1S myeloma cell viability, profiling panel, resazurin fluorescence, basal, 24 h, PK04 Diversity Set (AID 1174); conditions: higher = more signal, called active from +8 up or from −8 down;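 also: MM1S multiple myeloma cell line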
[4] = target: Dihydroorotate dehydrogenase (quinone), mitochondrial (Plasmodium falciparum (isolate 3D7)) (UniProt Q08210); assay: PfDHODH enzyme inhibitors, primary screen, biochemical, C-terminal His tag, absorbance 600 nm (AID 1175); conditions: DCIP absorbance 600 nm, higher = more signal, called active from +8 up or from −8 down;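 also: recombinant parasite enzyme with a five histidine tag at its C terminus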
Chain of Dihydroorotate dehydrogenase (quinone), mitochondrial (Plasmodium falciparum (isolate 3D7)) (Q08210 whole entry, looked up): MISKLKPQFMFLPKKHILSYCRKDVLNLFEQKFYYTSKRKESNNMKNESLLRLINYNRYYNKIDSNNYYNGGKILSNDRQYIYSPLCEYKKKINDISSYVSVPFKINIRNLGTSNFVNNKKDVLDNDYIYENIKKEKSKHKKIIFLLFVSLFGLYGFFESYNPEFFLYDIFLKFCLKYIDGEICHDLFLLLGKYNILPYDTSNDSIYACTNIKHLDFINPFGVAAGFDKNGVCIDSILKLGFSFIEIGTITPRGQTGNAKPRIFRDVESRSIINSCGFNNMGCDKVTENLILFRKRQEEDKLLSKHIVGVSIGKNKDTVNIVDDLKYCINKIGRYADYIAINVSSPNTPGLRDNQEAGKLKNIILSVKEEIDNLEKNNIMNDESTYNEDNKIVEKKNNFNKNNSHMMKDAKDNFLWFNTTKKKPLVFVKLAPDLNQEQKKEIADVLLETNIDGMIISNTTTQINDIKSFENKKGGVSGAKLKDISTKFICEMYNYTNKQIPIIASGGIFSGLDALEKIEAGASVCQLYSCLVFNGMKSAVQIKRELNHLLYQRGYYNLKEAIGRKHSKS

[5] = P. aeruginosa biofilm formation inhibitors, primary screen, strain PAO1, LB-PBS medium, absorbance 600 nm (AID 1176); conditions: P. aeruginosa PAO1 growth/biofilm, A600, 12 h; higher = more signal
[6] = S. cerevisiae RM11-1a growth modifiers, primary screen, strain RM11-1a, OD600, basal, 24 h (AID 1177); conditions: OD600, 24 h, higher = more signal, called active from +8 up or from −8 down;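 also: cultures grown under basal conditions with no added stressor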
[7] = E. coli acrAB mutant growth effects, primary screen, E. coli filamentation inducers, strain DRC39, OD650, 24 h (AID 1178); conditions: higher = more signal, called active from +8 up or from −8 down;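 also: growth measured as culture turbidity by optical density at 650 nm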
[8] = E. coli acrAB mutant growth effects, primary screen, E. coli filamentation inducers, strain DRC39, OD650, 48 h (AID 1179);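 also: screen aims at cell division blockers that make cells filament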; conditions: E. coli DRC39 delta-acrAB growth, higher = more signal, called active from +8 up or from −8 down
[9] = RPMI8226 myeloma cell viability, profiling panel, resazurin fluorescence, basal, 24 h, PK04 Diversity Set (AID 1180); conditions: higher = more signal;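 also: RPMI8826 multiple myeloma cell line at 5000 cells per well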
[10] = target: E3 ubiquitin-protein ligase XIAP (Homo sapiens) (UniProt P98170); assay: XIAP binders, primary screen, biophysical, small-molecule microarray, fluorescence 635 nm (AID 1181); conditions: small-molecule microarray binding, higher = more signal;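 also: score merges 667 nm emission and signal to noise over triplicate slides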
Chain of E3 ubiquitin-protein ligase XIAP (Homo sapiens) (P98170 whole entry, looked up): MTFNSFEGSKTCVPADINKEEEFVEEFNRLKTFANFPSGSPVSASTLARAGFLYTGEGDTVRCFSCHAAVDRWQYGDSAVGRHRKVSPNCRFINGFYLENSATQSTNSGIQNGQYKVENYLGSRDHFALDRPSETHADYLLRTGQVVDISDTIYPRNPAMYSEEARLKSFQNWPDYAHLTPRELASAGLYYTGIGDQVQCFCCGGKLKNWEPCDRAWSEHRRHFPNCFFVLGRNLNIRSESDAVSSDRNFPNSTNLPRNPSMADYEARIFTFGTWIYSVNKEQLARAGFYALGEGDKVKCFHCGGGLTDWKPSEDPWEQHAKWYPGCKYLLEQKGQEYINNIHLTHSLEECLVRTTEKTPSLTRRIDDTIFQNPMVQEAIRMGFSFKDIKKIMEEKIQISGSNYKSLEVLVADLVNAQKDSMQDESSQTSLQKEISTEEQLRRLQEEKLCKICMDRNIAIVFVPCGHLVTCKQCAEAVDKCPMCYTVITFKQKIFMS

[11] = system: XIP peptide (Xip251-270) binding; assay: small-molecule binders of XIP peptide, primary screen, biochemical, small-molecule microarray, fluorescence 635/667 nm, 0.1 µg/mL protein (AID 1182); conditions: fluorescent protein binding, 635 nm, higher = more signal, called active from +8 up or from −8 down
XIP peptide (Xip251-270) = assay: small-molecule binders of XIP peptide, primary screen, biochemical, small-molecule microarray, fluorescence 635/667 nm, 0.5 µg/mL protein (AID 1183); conditions: small-molecule microarray binding, fluorescence 635 nm; higher = more signal
[12] = Plasmodium falciparum growth inhibition, primary screen, strain 3D7, DAPI fluorescence, 100 nL (AID 1184);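 also: parasites grown inside human red blood cells in medium with human serum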; conditions: P. falciparum 3D7 growth, 3 d, higher = more signal
[13] = target: Homeobox protein Hox-A13 (Mus musculus) (UniProt Q62424); assay: inhibitors of HoxA13-DNA binding, primary screen, biochemical, fluorescence polarization, labeled oligonucleotide (AID 1185); conditions: 15 min, higher = more signal, called active from +8 up or from −8 down
Chain of Homeobox protein Hox-A13 (Mus musculus) (Q62424 whole entry, looked up): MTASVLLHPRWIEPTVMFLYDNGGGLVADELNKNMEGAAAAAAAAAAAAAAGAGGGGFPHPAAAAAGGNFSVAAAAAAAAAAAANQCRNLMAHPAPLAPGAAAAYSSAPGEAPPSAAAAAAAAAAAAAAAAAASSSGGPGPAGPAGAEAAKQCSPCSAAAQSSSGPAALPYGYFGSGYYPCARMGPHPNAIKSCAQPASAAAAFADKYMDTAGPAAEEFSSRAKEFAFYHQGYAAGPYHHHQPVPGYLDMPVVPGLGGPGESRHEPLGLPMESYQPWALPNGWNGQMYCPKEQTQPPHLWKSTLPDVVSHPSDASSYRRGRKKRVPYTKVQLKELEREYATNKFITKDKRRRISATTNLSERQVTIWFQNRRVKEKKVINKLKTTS

[14] = inhibitors of hydroxyurea-induced Chk1 phosphorylation, primary screen, imaging, HeLa, phospho-Chk1 antibody, percent positive cells (AID 1186); conditions: hydroxyurea-induced phospho-Chk1 immunofluorescence imaging, higher = more signal
[15] = inhibitors of hydroxyurea-induced Chk1 phosphorylation, primary screen, imaging, HeLa, phospho-Chk1 nuclear intensity (AID 1187); conditions: hydroxyurea-induced phospho-Chk1 immunofluorescence imaging, higher = more signal

Question: What does the source list for `C=C(CCCC)C(=O)CC[C@@H](OC(=O)c1cccnc1)c1ccccc1OCCO`?
Answer: z-score [1]: 0.0748; z-score [2]: -3.02 (inactive); z-score [3]: -1.22 (inactive); composite z-score [4]: -2.63 (inactive); z-score [5]: -0.153 (inactive); z-score [6]: 0.231 (inactive); z-score [7]: 0.604 (inactive); z-score [8]: 0.448 (inactive); z-score [9]: -2.39; composite z-score [10]: 0.0325; composite z-score [11]: -0.451 (inactive); composite z-score (XIP peptide (Xip251-270)): -0.0138; z-score [12]: -3.08; z-score [13]: -3.61 (inactive); z-score [14]: -0.383 (inactive); z-score [15]: -0.227 (inactive)

Question: For `COc1ccc([Si](C)(C)[C@@H]2[C@@H](CCn3cc([C@H](O)c4ccccc4)nn3)O[C@]3(C(=O)N(Cc4ccc(N5CCOC5=O)cc4)c4ccccc43)[C@H]2C)cc1`, which z-score [1] is on record?
Answer: 0.977

Question: And the z-score [2]?
Answer: 0.146 (inactive)

Question: What about the z-score [3] of the same compound?
Answer: -0.806 (inactive)

Question: And the composite z-score [4]?
Answer: 0.181 (inactive)

Question: And the z-score [5]?
Answer: 0.483 (inactive)

Question: And the z-score [6]?
Answer: 1.54 (inactive)

Question: What about the z-score [7] of the same compound?
Answer: 0.323 (inactive)

Question: And the z-score [8]?
Answer: -0.0694 (inactive)

Question: What about the z-score [9] of the same compound?
Answer: -0.12

Question: What about the composite z-score [10] of the same compound?
Answer: 0.049

Question: What about the composite z-score [11] of the same compound?
Answer: 0.0449 (inactive)

Question: What about the composite z-score (XIP peptide (Xip251-270)) of the same compound?
Answer: 0.823

Question: And the z-score [12]?
Answer: -2.78

Question: What about the z-score [13] of the same compound?
Answer: -3.54 (inactive)

Question: What about the z-score [14] of the same compound?
Answer: 0.875 (inactive)

Question: What about the z-score [15] of the same compound?
Answer: 0.221 (inactive)

Question: Which results are given for `NC(=O)NCC#Cc1ccc2c(c1)[C@]1(C(=O)N2)[C@H](C(=O)Nc2nc3ccccc3s2)[C@H]2C(=O)O[C@H](c3ccccc3)[C@H](c3ccccc3)N2[C@@H]1c1ccc(O)cc1`?
Answer: z-score [1]: 0.493; z-score [2]: 3.37 (inactive); z-score [3]: 0.917 (inactive); composite z-score [4]: 0.9 (inactive); z-score [5]: 2.87 (inactive); z-score [6]: 5.05 (inactive); z-score [7]: 0.296 (inactive); z-score [8]: 0.321 (inactive); z-score [9]: -0.253; composite z-score [10]: -0.0337; composite z-score [11]: 0.207 (inactive); composite z-score (XIP peptide (Xip251-270)): 0.6; z-score [12]: -0.905; z-score [13]: 0.916 (inactive); z-score [14]: 0.118 (inactive); z-score [15]: 0.194 (inactive)

Question: Which results are given for `C=CCOC(=O)[C@@H]1[C@H]2C(=O)O[C@H](c3ccccc3)[C@H](c3ccccc3)N2[C@H](c2ccc(OCCOC(=O)[C@H]3C[C@H]4C(=O)N[C@@H](CCCCNC(C)=O)C(=O)N4[C@H]3c3cccc(OCCO)c3)cc2)[C@@]12C(=O)Nc1ccc(I)cc12`?
Answer: z-score [1]: -0.299; z-score [2]: 1.39 (inactive); z-score [3]: -0.565 (inactive); composite z-score [4]: -0.406 (inactive); z-score [5]: 4.17 (inactive); z-score [6]: 2 (inactive); z-score [7]: -0.115 (inactive); z-score [8]: 0.228 (inactive); z-score [9]: -0.354; composite z-score [10]: 0.0073; composite z-score [11]: 1.09 (inactive); composite z-score (XIP peptide (Xip251-270)): 0.822; z-score [12]: -1.64; z-score [13]: 1 (inactive); z-score [14]: -0.398 (inactive); z-score [15]: -0.929 (inactive)

Question: What does the source list for `C=C[C@@H](COC(C)=O)NS(=O)(=O)c1ccc(Br)cc1`?
Answer: z-score [1]: -1.44; z-score [2]: -11.8 (active); z-score [3]: -1.82 (inactive); composite z-score [4]: -0.502 (inactive); z-score [5]: -0.152 (inactive); z-score [6]: 0.628 (inactive); z-score [7]: -0.528 (inactive); z-score [8]: 0.0818 (inactive); z-score [9]: -0.978; composite z-score [10]: -0.184; composite z-score [11]: 0.0525 (inactive); composite z-score (XIP peptide (Xip251-270)): 0.113; z-score [12]: 0.4; z-score [13]: 0.34 (inactive); z-score [14]: -0.249 (inactive); z-score [15]: -0.227 (inactive)

Question: What does the source list for `Cc1ccc(S[C@]2(C(=O)NCCN3CCOCC3)CC(=O)N(Cc3ccccc3C(F)(F)F)[C@@H]2c2ccc(CO)cc2I)cc1`?
Answer: z-score [1]: 0.628; z-score [2]: -3.34 (inactive); z-score [3]: -2.71 (inactive); composite z-score [4]: -0.323 (inactive); z-score [5]: 0.875 (inactive); z-score [6]: -1.57 (inactive); z-score [7]: 0.142 (inactive); z-score [8]: 0.0559 (inactive); z-score [9]: -2.22; composite z-score [10]: -0.17; composite z-score [11]: 0.109 (inactive); composite z-score (XIP peptide (Xip251-270)): 0.895; z-score [12]: -0.701; z-score [13]: -3.32 (inactive); z-score [14]: 0.354 (inactive); z-score [15]: 0.873 (inactive)

Question: For `CC(C)C(=C=CC[C@@H](O)c1ccccc1OCCO)C[C@@H](O)COCc1ccccc1`, which z-score [1] is on record?
Answer: 0.669

Question: And the z-score [2]?
Answer: -15.5 (active)

Question: And the z-score [3]?
Answer: 0.304 (inactive)

Question: What about the composite z-score [4] of the same compound?
Answer: -5.41 (inactive)

Question: And the z-score [5]?
Answer: 0.354 (inactive)

Question: And the z-score [6]?
Answer: -4.06 (inactive)

Question: What about the z-score [7] of the same compound?
Answer: 2.28 (inactive)

Question: And the z-score [8]?
Answer: 1.51 (inactive)

Question: What about the z-score [9] of the same compound?
Answer: 0.424

Question: And the composite z-score [10]?
Answer: 0.109

Question: What about the composite z-score [11] of the same compound?
Answer: 0.493 (inactive)

Question: What about the composite z-score (XIP peptide (Xip251-270)) of the same compound?
Answer: 0.401

Question: And the z-score [12]?
Answer: -1.47

Question: And the z-score [13]?
Answer: -4.7 (inactive)

Question: What about the z-score [14] of the same compound?
Answer: -0.476 (inactive)

Question: What about the z-score [15] of the same compound?
Answer: 1.12 (inactive)

Question: Which z-score [1] does the source give for `COc1ccc([Si](C)(C)[C@H]2[C@H](CC(=O)N3Cc4ccccc4C[C@H]3CO)O[C@@]3(C(=O)N(Cc4cccc(N5CCCCC5=O)c4)c4ccccc43)[C@@H]2C)cc1` here?
Answer: -0.376

Question: And the z-score [2]?
Answer: -0.704 (inactive)

Question: What about the z-score [3] of the same compound?
Answer: -2.39 (inactive)

Question: And the composite z-score [4]?
Answer: -0.614 (inactive)

Question: And the z-score [5]?
Answer: 1.42 (inactive)

Question: And the z-score [6]?
Answer: 0.662 (inactive)

Question: What about the z-score [7] of the same compound?
Answer: -0.235 (inactive)

Question: What about the z-score [8] of the same compound?
Answer: -0.435 (inactive)

Question: What about the z-score [9] of the same compound?
Answer: -1.74

Question: And the composite z-score [10]?
Answer: 0.208

Question: And the composite z-score [11]?
Answer: 0.573 (inactive)

Question: What about the composite z-score (XIP peptide (Xip251-270)) of the same compound?
Answer: 0.743

Question: And the z-score [12]?
Answer: -1.62

Question: What about the z-score [13] of the same compound?
Answer: -3.09 (inactive)

Question: And the z-score [14]?
Answer: -0.507 (inactive)

Question: And the z-score [15]?
Answer: -0.35 (inactive)

Question: For `Cc1ccc(S[C@]2(C(=O)O)CC(=O)N(Cc3ccccc3Cl)[C@@H]2c2ccc(CO)cc2)cc1`, which z-score [1] is on record?
Answer: -0.739

Question: And the z-score [2]?
Answer: -0.399 (inactive)

Question: What about the z-score [3] of the same compound?
Answer: -0.465 (inactive)

Question: What about the composite z-score [4] of the same compound?
Answer: 0.0962 (inactive)

Question: What about the z-score [5] of the same compound?
Answer: 1.42 (inactive)

Question: And the z-score [6]?
Answer: 0.573 (inactive)

Question: What about the z-score [7] of the same compound?
Answer: 0.21 (inactive)

Question: What about the z-score [8] of the same compound?
Answer: 0.224 (inactive)

Question: What about the z-score [9] of the same compound?
Answer: 0.148

Question: What about the composite z-score [10] of the same compound?
Answer: -0.0749

Question: And the composite z-score [11]?
Answer: 0.084 (inactive)

Question: And the composite z-score (XIP peptide (Xip251-270))?
Answer: -0.0477

Question: And the z-score [12]?
Answer: -1.34

Question: What about the z-score [13] of the same compound?
Answer: -2.09 (inactive)

Question: And the z-score [14]?
Answer: -0.181 (inactive)

Question: And the z-score [15]?
Answer: -0.207 (inactive)

Question: Which results are given for `C=C(/C(=C/C[C@@H](OC(=O)c1ccncc1)c1ccc(OCCO)cc1)c1cc(C(=O)OC)ccc1OC)C(C)C`?
Answer: z-score [1]: 1.54; z-score [2]: 0.542 (inactive); z-score [3]: 0.288 (inactive); composite z-score [4]: -0.444 (inactive); z-score [5]: 0.224 (inactive); z-score [6]: -0.0338 (inactive); z-score [7]: 0.945 (inactive); z-score [8]: 0.52 (inactive); z-score [9]: 0.352; composite z-score [10]: -0.0916; composite z-score [11]: 0.281 (inactive); composite z-score (XIP peptide (Xip251-270)): 0.309; z-score [12]: -2.78; z-score [13]: -3.5 (inactive); z-score [14]: -0.899 (inactive); z-score [15]: -0.125 (inactive)
